Where “and” joins values, the source holds several entries; their conditions need not be identical. Identical values can stand only once. The whole screen tested about 5,500 compounds, of which about 2,000 (36%) were called active. Not shown: some 18% with an inconclusive outcome. Cut-off read from the data, not from the text of the source: active = normalized growth mostly below about 0.91 (no sharp cut-off); inconclusive = no clear call, values can overlap the other calls; inactive = mostly above about 0.92. The list shows a part of the results.
Assay: chemical genetic growth profiling, strain panel (AID 1159580);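 note: tested at 20 µM; growth read once vehicle control cultures reached saturation at 30 °C; 1 = growth at the plate median or of vehicle wells; lower values mean less growth of the strain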
Conditions: S. cerevisiae deletion strains, growth OD

Measured: normalized growth

CC(C)=CCc1c2c(c3occ(-c4ccc(O)c(O)c4)c(=O)c3c1O)C=CC(C)(C)O2
inactive: locus YAL021C, strain ccr4, stronger effect = lower value 0.95 | locus YAL026C, strain drs2, stronger effect = lower value 0.945 | locus YAL030W, strain snc1, stronger effect = lower value 0.961 | locus YBL061C, strain skt5, stronger effect = lower value 0.949 | locus YBR009C, strain hhf1, stronger effect = lower value 0.931 | locus YBR023C, strain chs3, stronger effect = lower value 0.937 | locus YBR171W, strain sec66, stronger effect = lower value 0.98 | locus YBR279W, strain paf1, stronger effect = lower value 0.956 | locus YCL011C, strain gbp2, stronger effect = lower value 0.944 | locus YCL016C, strain dcc1, stronger effect = lower value 0.961 | locus YCL069W, strain vba3, stronger effect = lower value 0.992 | locus YCR088W, strain abp1, stronger effect = lower value 0.997 | locus YDL005C, strain med2, stronger effect = lower value 0.988 | locus YDL040C, strain nat1, stronger effect = lower value 1 | locus YDL185W, strain tfp1, stronger effect = lower value 0.966 | locus YDR001C, strain nth1, stronger effect = lower value 1 | locus YDR137W, strain rgp1, stronger effect = lower value 1 | locus YDR159W, strain sac3, stronger effect = lower value 0.959 | locus YDR195W, strain ref2 1.01 | locus YDR297W, strain sur2, stronger effect = lower value 0.924 | locus YDR334W, strain swr1, stronger effect = lower value 0.969 | locus YDR335W, strain msn5, stronger effect = lower value 0.953 | locus YDR392W, strain spt3, stronger effect = lower value 0.782 | locus YEL003W, strain gim4, stronger effect = lower value 0.932 | locus YEL037C, strain rad23, stronger effect = lower value 0.977 | locus YEL061C, strain CIN8 (second series), stronger effect = lower value 0.999 | locus YER016W, strain bim1, stronger effect = lower value 0.989 | locus YER110C, stronger effect = lower value 0.981 | locus YER111C, strain swi4, stronger effect = lower value 0.939 | locus YER155C, strain BEM2 (second series), stronger effect = lower value 0.909 | locus YFR010W, strain ubp6, stronger effect = lower value 0.946 | locus YGL078C, strain dbp3, stronger effect = lower value 0.93 | locus YGL167C, strain pmr1, stronger effect = lower value 0.986 | locus YGL227W, strain vid30, stronger effect = lower value 1 | locus YGL240W, strain doc1, stronger effect = lower value 0.994 | locus YGL253W, strain hxk2, stronger effect = lower value 0.937 | locus YHR013C, strain ard1, stronger effect = lower value 0.947 | locus YHR027C, strain rpn1, stronger effect = lower value 0.932 | locus YHR079C, strain IRE1, stronger effect = lower value 0.926 | locus YHR142W, strain chs7, stronger effect = lower value 0.948 | locus YIL125W, strain kgd1, stronger effect = lower value 0.933 | locus YJL092W, strain hpr5, stronger effect = lower value 0.983 | locus YJL095W, strain BCK1 (second series), stronger effect = lower value 0.961 | locus YJL115W, strain asf1, stronger effect = lower value 0.999 | locus YJL129C, strain trk1, stronger effect = lower value 1 | locus YJL154C, strain vps35, stronger effect = lower value 1 | locus YJL166W, strain qcr8, stronger effect = lower value 0.919 | locus YJR066W, strain TOR1, stronger effect = lower value 0.885
active: locus YBR021W, strain FUR4, stronger effect = lower value 0.518 | locus YBR229C, strain ROT2, stronger effect = lower value 0.548 | locus YBR231C, strain swc5, stronger effect = lower value 0.895 | locus YCL029C, strain bik1, stronger effect = lower value 0.616 | locus YDL035C, strain GPR1, stronger effect = lower value 0.238 | locus YDL074C, strain BRE1, stronger effect = lower value 0.313 | locus YDL101C, strain DUN1, stronger effect = lower value 0.256 | locus YDL134C, strain PPH21, stronger effect = lower value 0.235 | locus YDL192W, strain arf1, stronger effect = lower value 0.66 | locus YDR069C, strain doa4, stronger effect = lower value 0.845 | locus YDR101C, strain arx1, stronger effect = lower value 0.747 | locus YDR162C, strain NBP2, stronger effect = lower value 0.155 | locus YDR318W, strain mcm21, stronger effect = lower value 0.721 | locus YDR388W, stronger effect = lower value 0.776 | locus YDR502C, strain sam2, stronger effect = lower value 0.674 | locus YEL061C, strain CIN8, stronger effect = lower value 0.406 | locus YER015W, strain faa2, stronger effect = lower value 0.909 | locus YER155C, strain BEM2, stronger effect = lower value 0.544 | locus YER167W, strain BCK2, stronger effect = lower value 0.545 | locus YGL086W, strain mad1, stronger effect = lower value 0.67 | locus YGL173C, strain kem1, stronger effect = lower value 0.887 | locus YGL248W, strain PDE1, stronger effect = lower value 0.257 | locus YGR078C, strain PAC10, stronger effect = lower value 0.457 | locus YGR135W, strain pre9, stronger effect = lower value 0.586 | locus YGR252W, strain gcn5, stronger effect = lower value 0.557 | locus YHR079C, strain IRE1 (second series), stronger effect = lower value 0.722 | locus YHR094C, strain hxt1, stronger effect = lower value 0.888 | locus YHR129C, strain ARP1, stronger effect = lower value 0.457 | locus YHR200W, strain rpn10, stronger effect = lower value 0.724 | locus YIL066C, strain RNR3, stronger effect = lower value 0.227 | locus YIL073C, strain SPO22, stronger effect = lower value 0.137 | locus YIR030C, strain dcg1, stronger effect = lower value 0.811 | locus YJL134W, strain LCB3, stronger effect = lower value 0.677 | locus YJL164C, strain tpk1, stronger effect = lower value 0.91 | locus YJL168C, strain set2, stronger effect = lower value 0.916 | locus YJL187C, strain SWE1 (second series), stronger effect = lower value 0.161 | locus YJR043C, strain POL32, stronger effect = lower value 0.255 | locus YJR075W, strain HOC1, stronger effect = lower value 0.468
0.197 (active) and 0.903 (inactive): locus YHR030C, strain SLT2, stronger effect = lower value
0.145 (active) and 0.912 (inactive): locus YJL095W, strain BCK1, stronger effect = lower value
